Beta cell apopt: beta cell apoptosis inhibition; protection from apoptosis, % (concentration not given with the values); INS-1E cytokine-induced death, ATP luminescence, 48 h; percent of positive-control rescue, neutral wells zero; AID 435005; actives 0.8% (n = 300,000);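 active means Every replicate reaches about 75%, or at least half do and their mean reaches it too, limit read from the data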;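 further: 0% = cytokine-treated negative control wells and 100% = positive control rescue; higher means more ATP so stronger rescue from cytokine killing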
Mdm2 MdmX PPI: disrupts the human Mdm2-MdmX interaction; inhibition, % at 8 µM; actives 3% (n = 330,000); AID 485346; O15151+Q00987; SaOS-2 split-luciferase Mdm2/MdmX complementation, luminescence;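 active means inhibition of at least 50% at 8 µM in the primary screen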
Calb FLC: affects C. albicans growth with fluconazole; C. albicans CaCi-2 (fluconazole-resistant clinical isolate) + fluconazole, Alamar Blue growth, 48 h; growth inhibition, % (no concentration beside the values); actives 0.57% (n = 300,000); AID 1979;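 active means growth inhibition above about 58% in most replicates, limit read from the data, passing the limit was not always enough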;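 further: all wells also contain fluconazole at 8 µg/ml as a sub-toxic cotreatment; 0% = median of DMSO wells and 100% = median of geldanamycin control wells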
CSC inhib: blocks cancer stem cells; inhibition, % at 7.5 µM; actives 1.1% (n = 300,000); cancer stem cell-like cells viability, luminescence; in the data active means inhibition above about 75%; tested in HMLE shEcad cells
MPTP inh: blocks calcium-induced mitochondrial swelling. isolated mouse mitochondria, Ca2+ swelling absorbance, 30 min. inhibition, % at 10 µM. actives 1.4% (n = 360,000);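 active means inhibition of 50% or more, scaled per plate between neutral and stimulator controls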;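 further: 0% = DMSO wells given calcium and 100% = 1 mM EGTA wells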
Mdm2-MdmX conf: human Mdm2/MdmX binding inhibition, confirmed | shares compounds with Mdm2 MdmX PPI | inhibition, % at 8 µM | actives 55% (n = 10,000) | luminescent assay | AID 489028; in the data active means inhibition above about 40%
FLuc counter: counter-screen for Mdm2/MdmX inhibitors: full-length luciferase. inhibition, % at 8 µM. SaOS-2 full-length luciferase counterscreen, luminescence. shares compounds with Mdm2 MdmX PPI. actives 77% (n = 6,200). AID 504607;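 active means mean inhibition at 8 µM reaching about 37%, which flags the compound as non-specific, limit read from the data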;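 further: p53-null SaOS-2 cells with luciferase driven by a doxycycline-inducible promoter; compound on cells about two nights before reading with doxycycline added after day one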
* marks the source's active call; other numbers are inactive results; ? = inconclusive; . = no result given. Only some compounds are listed: those with a hit (about 4.8% of all), similar ones and a draw of the others.

SMILES	Beta cell apopt	Mdm2 MdmX PPI	Calb FLC	CSC inhib	MPTP inh	Mdm2-MdmX conf	FLuc counter
CCCCn1nnnc1C1(C)CCC(=O)N1C1CC1 (configuration not stated)	.	.	.	.	-1	.	.
COC(=O)c1c(-c2ccccc2)csc1NC(=O)c1c(-c2ccccc2)noc1C	5	97*	0	46	3	95*	53*
C=C1CCC[C@]2(C)C[C@H]3OC(=O)C(CNC(C)(CO)CO)[C@H]3CC12 (some centres not stated)	-39	63*	-14	10	3	31	55*
CC(C)c1nnc(NC(=O)CC(=O)Nc2ccccc2C(=O)O)s1	0	67*	-11	-7	-2	47*	74*
COc1ccc(-c2csc3ncnc(NCCN4CCOCC4)c23)cc1	-16	61*	-26	47	-1	65*	36*
CCCc1ccc(C(=O)O/N=C(\N)c2ccccn2)cc1	1	63*	0	20	-1	70*	61*
C#CC(=O)N(c1cccc(OC)c1)C(C(=O)NC1CCCC1)c1cccs1 (configuration not stated)	94*	97*	7	6	0	100*	52*
Cc1ccc(-n2nc(C)c(NC(=O)CCl)c2C)cc1	5	85*	-14	6	-1	43*	71*
CC1=NOC(=O)/C1=C/c1ccc(-c2ccc(Cl)cc2)o1	73	100*	.	26	1	48*	17
CC(C)[C@H](NC(=O)c1ccc(Cl)c([N+](=O)[O-])c1)C(=O)NCc1ccc(F)cc1	-9	13	-3	-3	2	.	.
COc1ccc2[nH]c3c(c2c1)CCN1C(=O)C(CC(=O)NCCC2=CCCCC2)C[C@H](C(=O)N2CCCCC2)[C@@]31CCc1ccccc1 (some centres not stated)	.	88*	.	.	1	-33	.
O=C(Nc1ccc(-c2csc(Nc3cccc(C(F)(F)F)c3)n2)cc1)c1ccccc1	14	63*	-10	136*	1	37	78*
O=S(=O)(c1cc(Cl)ccc1Cl)N1CCN(c2ccccn2)CC1	.	-7	12	-1	1	.	.
COC(=O)c1cn(C(=O)c2ccc(OC)cc2)c2ccccc12	8	22	-5	24	0	.	.
Cc1cc(NC(=O)CSc2nc(C(C)C)nc3ccccc23)no1	-6	39	1	39	-2	.	.
Cc1cccc(/C=C2/Sc3ccc(C(=O)NCCCN4CCOCC4)cc3NC2=O)c1	5	53*	50	115*	-1	2	.
COc1cccc(/C=N/Nc2ccc(S(=O)(=O)O)cc2)c1O	-6	9	-6	-10	-1	.	.
CCc1nc2ccc(C(=O)N3CCN(C(=O)c4ccco4)CC3)cn2c1N(CC)Cc1cccc(Br)c1	.	.	.	.	-3	.	.
CCOc1ccc2[nH]c(C(=O)N/N=C/c3ccc(OC)cc3)cc2c1	34	53*	50	51	0	56*	96*
CCN1CCN(CCNC(=O)c2ccc(/C=C3\Sc4ccccc4N(Cc4ccccc4F)C3=O)cc2)CC1	4	92*	44	20	-4	52*	46*
CCc1ccc(NC(=O)CSc2ccc(-c3ccccn3)nn2)cc1	86*	71*	11	6	0	45*	73*
Cc1ccc(OCc2cc(C(=O)N(C)Cc3cc(C4CC4)n[nH]3)no2)cc1C	?	17	1	1	0	.	.
CCN1C(=O)[C@H]2[C@H]3CN=C(SCC(=O)c4ccccc4)N3[C@@](C)(C(=O)OC)[C@H]2C1=O	.	16	.	.	1	.	.
Cn1cc(Cc2ccc(C(=O)N3CCN(Cc4ccccc4)CC3)cn2)c2ccccc21	.	.	.	.	-2	.	.

Compound activity (PubChem)
